Laboratory results: PubChem BioAssay AID1159580 (chemical genetic matrix, 2015)
The whole screen tested about 5,500 compounds, of which about 2,000 (36%) were called active. Another 18% or so got no clear call; they are omitted. Cut-off read from the data, not from the text of the source: active = normalized growth mostly below about 0.91 (no sharp cut-off); inconclusive = no clear call, values can overlap the other calls; inactive = mostly above about 0.92. The list shows a part of the results.

Experiment: chemical genetic growth profiling, strain panel (AID 1159580);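 note: tested at 20 µM; growth read once vehicle control cultures reached saturation at 30 °C; 1 = growth at the plate median or of vehicle wells; lower values mean less growth of the strain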
Details: S. cerevisiae deletion strains, growth OD
[1] = locus YHR030C, strain SLT2, active compounds read low
[2] = locus YHR079C, strain IRE1, active compounds read low
[3] = locus YJL095W, strain BCK1, active compounds read low
[4] = locus YJR066W, strain TOR1, active compounds read low
[5] = locus YLR113W, strain HOG1, active compounds read low
[6] = locus YNL183C, strain NPR1, active compounds read low
[7] = locus YOR231W, strain MKK1, active compounds read low
[8] = locus YPL256C, strain CLN2, active compounds read low
[9] = locus YAL021C, strain ccr4, active compounds read low
[10] = locus YAL026C, strain drs2, active compounds read low
[11] = locus YAL030W, strain snc1, active compounds read low
[12] = locus YBL061C, strain skt5, active compounds read low
[13] = locus YBR009C, strain hhf1, active compounds read low
[14] = locus YBR023C, strain chs3, active compounds read low
[15] = locus YBR171W, strain sec66, active compounds read low
[16] = locus YBR231C, strain swc5, active compounds read low
[17] = locus YBR279W, strain paf1, active compounds read low
[18] = locus YCL011C, strain gbp2, active compounds read low
[19] = locus YCL016C, strain dcc1, active compounds read low
[20] = locus YCL061C, strain MRC1, active compounds read low
[21] = locus YCL069W, strain vba3, active compounds read low
[22] = locus YCR088W, strain abp1, active compounds read low
[23] = locus YDL005C, strain med2, active compounds read low
[24] = locus YDL040C, strain nat1, active compounds read low
[25] = locus YDR001C, strain nth1, active compounds read low
[26] = locus YDR069C, strain doa4, active compounds read low
[27] = locus YDR137W, strain rgp1, active compounds read low
[28] = locus YDR159W, strain sac3, active compounds read low
[29] = locus YDR297W, strain sur2, active compounds read low
[30] = locus YDR334W, strain swr1, active compounds read low
[31] = locus YDR335W, strain msn5, active compounds read low
[32] = locus YDR392W, strain spt3, active compounds read low
[33] = locus YEL003W, strain gim4, active compounds read low
[34] = locus YEL037C, strain rad23, active compounds read low
[35] = locus YEL061C, strain CIN8 (second series), active compounds read low
[36] = locus YER015W, strain faa2, active compounds read low
[37] = locus YER016W, strain bim1, active compounds read low
[38] = locus YER111C, strain swi4, active compounds read low
[39] = locus YER155C, strain BEM2 (second series), active compounds read low
[40] = locus YFR010W, strain ubp6, active compounds read low
[41] = locus YGL167C, strain pmr1, active compounds read low
[42] = locus YGL173C, strain kem1, active compounds read low
[43] = locus YGL227W, strain vid30, active compounds read low
[44] = locus YGL240W, strain doc1, active compounds read low
[45] = locus YGL253W, strain hxk2, active compounds read low
[46] = locus YHR013C, strain ard1, active compounds read low
[47] = locus YHR027C, strain rpn1, active compounds read low
[48] = locus YHR142W, strain chs7, active compounds read low
[49] = locus YJL092W, strain hpr5, active compounds read low
[50] = locus YJL095W, strain BCK1 (second series), active compounds read low
[51] = locus YJL115W, strain asf1, active compounds read low
[52] = locus YJL129C, strain trk1, active compounds read low
[53] = locus YJL154C, strain vps35, active compounds read low
[54] = locus YJL164C, strain tpk1, active compounds read low
[55] = locus YJL166W, strain qcr8, active compounds read low
[56] = locus YKL160W, strain elf1, active compounds read low
[57] = locus YKR026C, strain gcn3, active compounds read low
[58] = locus YKR091W, strain srl3, active compounds read low
[59] = locus YLL001W, strain dnm1, active compounds read low
[60] = locus YLL026W, active compounds read low
[61] = locus YLL041C, strain sdh2, active compounds read low
[62] = locus YLR027C, strain aat2, active compounds read low
[63] = locus YLR221C, strain rsa3, active compounds read low
[64] = locus YLR258W, strain gsy2, active compounds read low
[65] = locus YLR262C, strain YPT6 (second series), active compounds read low
[66] = locus YLR320W, strain mms22, active compounds read low
[67] = locus YLR342W, strain FKS1, active compounds read low
[68] = locus YLR357W, strain rsc2, active compounds read low
[69] = locus YLR370C, strain arc18, active compounds read low
[70] = locus YLR384C, strain iki3, active compounds read low
[71] = locus YML120C, strain ndi1, active compounds read low
[72] = locus YMR058W, strain fet3, active compounds read low
[73] = locus YMR125W, strain sto1, active compounds read low
[74] = locus YMR129W, active compounds read low
[75] = locus YMR205C, strain PFK2, active compounds read low
[76] = locus YMR231W, strain pep5, active compounds read low
[77] = locus YNL071W, strain lat1, active compounds read low
[78] = locus YNL209W, strain ssb2, active compounds read low
[79] = locus YNL248C, strain rpa49, active compounds read low
[80] = locus YNL322C, strain KRE1 (second series), active compounds read low
[81] = locus YNR049C, strain mso1, active compounds read low
[82] = locus YOR001W, strain rrp6, active compounds read low
[83] = locus YOR070C, strain gyp1, active compounds read low
[84] = locus YOR080W, strain dia2, active compounds read low
[85] = locus YOR083W, strain WHI5, active compounds read low
[86] = locus YOR106W, strain vam3, active compounds read low
[87] = locus YOR265W, strain rbl2, active compounds read low
[88] = locus YOR270C, strain vph1, active compounds read low
[89] = locus YOR290C, strain snf2, active compounds read low
[90] = locus YPL051W, strain arl3, active compounds read low
[91] = locus YPL078C, strain atp4, active compounds read low
[92] = locus YPL106C, strain sse1, active compounds read low
[93] = locus YPL240C, strain hsp82, active compounds read low

Measured: normalized growth

O=C(CCCN1CCC(O)(c2ccc(Br)cc2)CC1)c1ccc(F)cc1
inactive: [1] 0.959 | [2] 0.976 | [3] 0.962 | [4] 0.937 | [5] 1.02 | [6] 0.902 | [7] 0.981 | [8] 1.02

O=C(CCCN1CCN(c2ccccn2)CC1)c1ccc(F)cc1
active: [9] 0.848 | [10] 0.0899 | [16] 0.855 | [17] 0.93 | [26] 0.858 | locus YDR195W, strain ref2 1.23 [resistant] | [32] 0.606 | [39] 0.436 | [40] 0.868 | [46] 0.746 | [48] 0.87 | [52] 0.811 | [56] 0.9 | [65] 0.821 | [66] 0.57 | [77] 0.781 | [79] 0.876 | [82] 0.789 | [83] 0.392 | [88] 0.541 | [90] 0.905
inactive: [11] 0.989 | [12] 0.968 | [13] 0.964 | [14] 0.969 | [15] 0.954 | [18] 0.971 | [19] 0.95 | [20] 0.993 | [21] 0.977 | [22] 0.992 | [23] 0.984 | [24] 0.984 | [25] 0.983 | [27] 1 | [28] 0.996 | [29] 0.972 | [30] 0.968 | [31] 0.948 | [33] 0.933 | [34] 0.971 | [35] 0.976 | [36] 0.977 | [37] 0.981 | [38] 0.947 | [41] 0.94 | [42] 0.927 | [43] 0.999 | [44] 0.966 | [45] 0.946 | [47] 0.974 | [1] 1.04 | [2] 1.04 | [49] 0.984 | [50] 0.968 | [3] 0.982 | [51] 0.973 | [53] 0.993 | [54] 0.932 | [55] 0.949 | locus YJL187C, strain SWE1, active compounds read low 0.967 | [4] 0.972 | [57] 0.988 | [58] 0.99 | [59] 0.975 | [60] 0.987 | [61] 0.984 | [62] 0.975 | [5] 1.01 | [63] 0.976 | [64] 0.987 | [67] 0.981 | [68] 1.12 | [69] 0.95 | [70] 0.943 | [71] 0.961 | [72] 0.943 | [73] 0.981 | [74] 0.986 | [75] 0.894 | [76] 0.973 | [6] 0.977 | [78] 0.962 | [80] 1.02 | [81] 0.986 | [84] 0.998 | [85] 0.948 | [86] 0.905 | [7] 1.04 | [87] 0.969 | [89] 0.894 | [91] 0.915 | [92] 1.1 | [93] 0.985 | [8] 1.1

OC1(c2ccc(Cl)c(C(F)(F)F)c2)CCN(CCCC(c2ccc(F)cc2)c2ccc(F)cc2)CC1
active: [9] 0.0667 | [10] 0.0627 | [11] 0.0597 | [12] 0.0677 | [13] 0.0608 | [14] 0.0682 | [15] 0.0917 | [16] 0.0658 | [17] 0.218 | [18] 0.0588 | [19] 0.0739 | [20] 0.394 | [21] 0.101 | [22] 0.0838 | [23] 0.0778 | [24] 0.109 | [25] 0.0892 | [26] 0.0704 | [27] 0.111 | [28] 0.0866 | locus YDR195W, strain ref2 0.0989 | [29] 0.0586 | [30] 0.0861 | [31] 0.0657 | [32] 0.0888 | [33] 0.0558 | [34] 0.0879 | [35] 0.0952 | [36] 0.0667 | [37] 0.0765 | [38] 0.14 | [39] 0.468 | [40] 0.0981 | [41] 0.0793 | [42] 0.0739 | [43] 0.188 | [44] 0.317 | [45] 0.0755 | [46] 0.148 | [47] 0.067 | [48] 0.0949 | [49] 0.105 | [50] 0.0578 | [51] 0.485 | [52] 0.0811 | [53] 0.0686 | [54] 0.0638 | [55] 0.0607 | [56] 0.348 | [57] 0.132 | [58] 0.0942 | [59] 0.0836 | [60] 0.0586 | [61] 0.0615 | [62] 0.0571 | [63] 0.061 | [64] 0.0676 | [65] 0.0931 | [66] 0.141 | [67] 0.0657 | [68] 0.321 | [69] 0.0708 | [70] 0.127 | [71] 0.057 | [72] 0.0807 | [73] 0.164 | [74] 0.0603 | [75] 0.0884 | [76] 0.0664 | [77] 0.0627 | [78] 0.0684 | [79] 0.196 | [80] 0.479 | [81] 0.12 | [82] 0.0677 | [83] 0.0739 | [84] 0.196 | [85] 0.0883 | [86] 0.0691 | [87] 0.0702 | [88] 0.127 | [89] 0.104 | [90] 0.0821 | [91] 0.216 | [92] 0.0967 | [93] 0.0596
inactive: [1] 0.952 | [2] 0.965 | [3] 0.972 | [4] 0.931 | [5] 0.946 | [6] 0.935 | [7] 0.981 | [8] 0.936
